# Screening data deposited in PubChem by National Center for Advancing Translational Sciences (NCATS).
# BLM helicase inh: blocks DNA unwinding by human BLM helicase | P54132 | recombinant BLM DNA unwinding, fluorescence dequenching | Potency, µM (titrated, usually from 56.1 µM), without a hit: at the top dose activity change, negative = inhibition, most hits filed as inhibitors | hit rate 0.2% among 350,000;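 also: plate controls were vehicle for no effect and no enzyme for full effect; nearly all actives have a fitted effect of over 35% in size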
# TR SRC2 fluor cs: alters Texas Red total fluorescence, flagging assay interference; TRb/SRC2 Texas Red total fluorescence interference; Potency, µM (top dose mostly 106 µM), inactives show top-dose fluorescence change, negative = quenching; hit rate 0.29% among 280,000; active = well fitted curve in either direction with a large enough effect; inconclusive = small, poorly fitted or top-dose-only effect
#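 Flags fluorescent or light-absorbing compounds by total fluorescence, S + 2P, at 555 nm excitation and 632 nm emission. Mixture: 20 nM Texas Red SRC2 peptide, 0.6 uM human TRb LBD, 1 uM T3, 5% DMSO; compound exposure 5 h at ambient temperature.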
# TRb SRC2 PPI: disrupts binding of human TR beta to SRC2; TRbeta-SRC2 peptide binding, fluorescence polarization; receptor liganded with 1 µM T3; Potency, µM (top dose mostly 106 µM), for the others: at the top dose activity change, negative = inhibition, usual class: inhibitors; hit rate 0.065% among 280,000; AID 1469;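 also: plate controls were bound peptide for no effect and peptide without receptor for full effect; nearly all actives have a fitted effect of over 50% in size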
#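 Polarization signal, normalized between peptide-alone and full complex controls, measured compound effects on T3-liganded human TRb LBD (0.6 uM) binding 20 nM Texas Red SRC2 peptide after 5 hr.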
# WRN helicase inh: WRN helicase (human) inhibition. hit rate 0.46% among 360,000. Potency, µM (titrated, usually from 114 µM), for the others: top-dose activity change, negative = inhibition, most hits filed as inhibitors. WRN helicase unwinding, fluorescent forked duplex, kinetic. AID 651768; also: nearly all actives have a fitted effect of over 55% in size
#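 Enzyme (20 nM final) and test compound sit together 15 min at room temperature before substrate addition. Substrate is a single-forked duplex oligonucleotide (100 nM) labelled with fluorophore and quencher, with 2 mM ATP; helicase unwinding raises red fluorescence, read kinetically.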
# APEX1 inh: inhibitors of human APE1 endonuclease; recombinant APE1, TAMRA/BHQ-2 abasic DNA cleavage fluorescence; hit rate 0.35% among 350,000; P27695; Potency, µM (highest dose often 65.8 µM), inactives show at the highest dose activity change, negative = inhibition, usual class: inhibitors;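 also: plate controls were vehicle for no effect and reference inhibitor for full effect; nearly all actives have a fitted effect of over 55% in size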
# Target sequence (P27695 whole entry, looked up): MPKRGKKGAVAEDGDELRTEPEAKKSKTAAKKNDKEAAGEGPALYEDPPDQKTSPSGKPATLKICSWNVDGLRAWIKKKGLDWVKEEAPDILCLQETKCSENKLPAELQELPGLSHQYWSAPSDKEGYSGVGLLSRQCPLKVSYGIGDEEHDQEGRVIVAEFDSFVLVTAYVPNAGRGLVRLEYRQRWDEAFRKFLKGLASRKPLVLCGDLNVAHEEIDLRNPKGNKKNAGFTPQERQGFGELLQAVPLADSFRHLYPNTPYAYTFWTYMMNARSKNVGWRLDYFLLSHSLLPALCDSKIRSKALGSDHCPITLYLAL
#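 Compound pre-exposure to 0.75 nM APE1, 15 min at ambient temperature. Reaction initiated with 50 nM TAMRA/BHQ-2 THF substrate, read immediately in kinetic mode, 525 nm excitation, 598 nm emission.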
# RECQ1 helicase: blocks DNA unwinding by human RECQ1 | P46063 | RECQ1 DNA unwinding, red fluorescence kinetic read | Potency, µM (series often up to 57.3 µM), for inactives: at the top dose activity, negative = inhibition, most hits filed as inhibitors | hit rate 0.54% among 240,000 | AID 2549;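 also: plate controls were vehicle for no effect and no enzyme for full effect; nearly all actives have a fitted effect of over 30% in size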
#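 50 nM RECQ1T1 preincubated 15 min with compound in Tris pH 8.0 buffer with MgCl2, DTT, Tween-20 and 2.5 ug/ml poly(dI-dC); started with 200 nM TAMRA/BHQ-2 forked duplex and 2 mM ATP. Unwinding read as fluorescence (525/598 nm), two reads 2 h apart.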
# An asterisk follows results filed as active; i = inactive; ? = inconclusive; · = not tested or not shown; ! = not active in a repeat; [ ] = dose if it differs, or a comment. Only some compounds are listed: those with a hit (about 0.91% of all), similar ones and a draw of the others. Unless noted, calls follow the shape of the dose curve; as a rule, active = well fitted curve in the direction sought with a large enough effect; inconclusive = small, poorly fitted or top-dose-only effect, or another doubt; inactive = no such curve, though single readings can be large; an effect the other way counts as inactive or inconclusive. Unless noted, % is scaled to controls: 0 for no effect and ±100 for the full control effect; potency is read from the fitted curve at half-maximal effect.
SMILES,BLM helicase inh,TR SRC2 fluor cs,TRb SRC2 PPI,WRN helicase inh,APEX1 inh,RECQ1 helicase
COc1cc(N=c2ssnc2Cl)c(OC)cc1Cl,-2%,-3%,-12%,56µM*!,-12%,i
CCOC(=O)c1cccc(Nc2cc(-c3ccccc3)ncn2)c1,-17%,0.32µM*[quencher],-18%,·,·,·
C=CCn1c(SCC(=O)c2ccc(O)c(O)c2)nnc1-c1cccc(Cl)c1,·,·,·,18µM*,-11%,·
Cc1cc(C(=O)O)ccc1[C@H](N)C(=O)O,-2%,-2%,7%,·,40µM*!,3%
CNc1ccc(Br)cc(C(=O)/C=C/c2ccc(OC)cc2OC)c1=O,?,-4%,3%,?,-9%,-15%
CCCn1cc(S(=O)(=O)c2ccccc2)c(=O)c2cc(F)c(N3CCCC(C)C3)cc21 (stereo unspecified),-8%,-7%,1%,·,·,·
CCc1n[n+](CC(=O)c2ccccc2)c(N)s1,-11%,-2%,-4%,3%,-7%,-1%
COc1cccc(Nc2ncc3nc(-c4ccc(F)cc4)c(=O)n(CCC#N)c3n2)c1,0%,·,·,·,-2%,-8%
Cc1c(C(=O)O)c(O)cc2c1C(=O)c1c(O)c([C@@H]3O[C@H](CO)[C@@H](O)[C@H](O)[C@H]3O)c(O)c(O)c1C2=O,·,·,·,32µM*,14µM*!,·
C#CCOCCOCCOCCNc1nc(N2CCN(C(=O)CCCCCCCCCCNC(=O)[C@H](CCCCN)n3cc(CCO)nn3)CC2)nc(N2CCN(C(=O)CCCCCCCCCCNC(=O)[C@H](CCCCN)n3cc(C[C@@H](C)CC)nn3)CC2)n1,·,·,·,50µM*,?,·
O=C(CCCN1C(=O)/C(=C\c2cccs2)SC1=S)Nc1ccc(O)cc1C(=O)O,-2%,·,·,-13%,49%,·
COCCN1C(=O)/C(=C2/C(=O)N(CC(=O)Nc3ccccc3Cl)c3ccccc32)SC1=S,-2%,·,·,4%,-9%,·
O=C(C1CCC1)N1CCc2cc(S(=O)(=O)NC3CCCc4ccccc43)ccc21 (stereo unspecified),-1%,-1%,-4%,3%,7%,-18%
COc1ccc(NC(=O)c2cc(S(=O)(=O)N3CCCCC3)c[nH]2)cc1,-1%,·,·,-2%,33%,·
CC(NC(=O)c1c(O)nc2ccccn2c1=O)c1ccccc1 (stereo unspecified),-4%,18µM*[quencher],-7%,·,·,·
CCc1ccc(OC2=NS(=O)(=O)c3ccccc32)cc1,-1%,-3%,3%,-9%,28%,i
COc1cc(/C=N/NC(N)=O)ccc1OCC(=O)Nc1ccc(C)c(C)c1,10µM*,-3%,1%,?,5%,-3%
Cc1cc(C)cc(N2CC(O)=C(c3nc4ccccc4c(=O)[nH]3)C2=N)c1,-4%,3%,7%,50µM*,6%,-1%
CC(C)NC(=O)CC(=O)N/N=C/c1cccs1,18µM*,0%,6%,-4%,5%,-7%
O=C(N/N=C/c1ccc[nH]1)c1ccc(COc2cccc3cccnc23)cc1,-5%,-1%,-3%,-3%,6%,i
O=C(Nc1ccc(N2CCOCC2)c2nonc12)C1CCCC1,0%,0%,-4%,-4%,-5%,0%
Cc1ccc(C2C(/C=C3/SC(=S)NC3=O)=C(c3cccs3)Oc3ccccc32)cc1 (stereo unspecified),-26%,-19%,19%,79µM*,-8%,?
CCOC(=O)c1sc2nc3c(SCC(=O)O)cc(C(=O)c4ccccc4O)cn3c(=O)c2c1C,-16%,0%,-3%,2%[57.1 µM],?,-12%
CC(C)(C)C(=O)c1sc2nc(-c3cccs3)cc(C(F)(F)F)c2c1N,-13%,-4%,-7%,100µM*,0%,-9%
CCCCn1cc(S(=O)(=O)c2ccc(CC)cc2)c(=O)c2cc(F)c(N3CCCC(C)C3)cc21 (stereo unspecified),-4%,89µM*[quencher],-27%,·,·,·
SMILES,BLM helicase inh,TR SRC2 fluor cs,TRb SRC2 PPI,WRN helicase inh,APEX1 inh,RECQ1 helicase
CC1C/C(=C\c2ccccc2[N+](=O)[O-])c2nc3ccccc3c(C(=O)O)c2C1 (stereo unspecified),-4%,·,·,-5%,-2%,·
Cc1ccccc1NC(NC(=O)OCCn1c([N+](=O)[O-])cnc1C)C(Cl)(Cl)Cl (stereo unspecified),6%,7.1µM*[quencher],-26%[53 µM],6%,3%,-10%
CC1(C)CC(=O)c2c(oc3cc(O)c(O)cc23)C1,-11%,-5%,9%,8%,?,20µM*!
Cc1ccc(-n2c(=O)[nH]c3sc4c(c3c2=O)CCNC4)cc1C,0%,-1%,-5%,·,·,·
c1ccc2c(c1)ccc1ccccc12,·,1%[201 µM],0%[201 µM],1%,26%,12%
Cc1nc2ccccc2c(=O)n1/N=C/c1ccc(O)c(O)c1O,-18%,·,·,3µM*,-18%,·
COc1c(O)cc(O)cc1O,-10%,-3%,4%,·,16µM*,4%
CCCCCCC(=O)N(O)C1CC(=O)N(c2ccc(F)cc2)C1=O (stereo unspecified),-2%,-4%,0%,28µM*,-5%,-4%
O=C(NN1C(=O)CSC1=S)C(=O)NN1C(=O)CSC1=S,87%,0%,12%,22µM*,2.2µM*,10µM*
Cc1oc(-c2ccc(Cl)cc2)cc1-c1nn2c(-c3ccco3)nnc2s1,-22%,-17%,3%,·,?,32µM*
Nc1c(C(=O)Nc2ccc(Br)cc2)sc2nc(-c3ccco3)ccc12,-21%,?,26%,-21%,-14%,-22%
COc1cc(-c2cc(OC)c3c(C)oc(C)c3c(=O)c2)ccc1OC(=O)c1cccc(Cl)c1,-7%,501µM*[quencher],?,·,·,·
COC1=CC(=O)c2ccccc2C1=O,·,·,·,12%,-4%,·
Nc1ccc2nc(-c3ccc(O)cc3)sc2c1,-1%,79µM*[quencher],-15%[53 µM],·,·,·
CCCCN(CCCC)CCCCCCN(CCCC)CCCC,·,3%[201 µM],0%[201 µM],·,·,·
CCCCNC(=O)c1onc(CSc2ccccc2)c1C(=O)O,-6%,-4%,-11%,-4%,-13%,-12%
O=C(O)c1cc2ccccc2cc1O,·,-6%[201 µM],1%[201 µM],·,·,·
COc1ccc(CNc2ncnc3ccc(-c4ccoc4)cc23)c(OC)c1,4%,·,·,·,-2%,-4%
